Screening results: PubChem BioAssay, National Center for Advancing Translational Sciences (NCATS)
HEK293 tox: Cytotoxic Profiling in HEK 293 Cell Line of Diverse Libraries Using Quantitative High-Throughput Screening; Potency, µM (titrated, usually from 115 µM), usual class: inhibitors; AID 1345083, 2018; HEK 293 viability, ATP luminescence (CellTiter-Glo), 48-72 h; actives 6.6% (n = 94,000); note: nearly all actives have a fitted effect of over 60% in size
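HEK 293 cells at 250 cells/well were exposed to compounds by pintool transfer for 48 or 72 hr at 37 degree Celsius, 5% CO2. Viability was read as ATP-coupled luminescence with CellTiter-Glo after 10 min at room temperature.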
3T3 cytotox: Cytotoxic Profiling in NIH 3T3 Cell Line of Diverse Libraries Using Quantitative High-Throughput Screening | AID 1345082, 2018 | actives 4.3% (n = 94,000) | NIH 3T3 viability, CellTiter-Glo ATP luminescence, 48-72 h | Potency, µM (highest dose often 96.7 µM), hits mostly inhibitors; note: nearly all actives have a fitted effect of over 55% in size
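First NIH 3T3 cells are plated at 400 cells/well; next compound is pinned in; then plates incubate 48 or 72 hr at 37 °C; finally CellTiter-Glo is added and luminescence read after 10 min.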
NPR1 antag: Natriuretic polypeptide receptor (hNpr1) antagonism - Primary qHTS | Atrial natriuretic peptide receptor 1 (Homo sapiens), P16066 | HEK293 hNpr1 GloSensor cGMP, ANP-stimulated luminescence | Potency, µM (titrated, usually from 46.3 µM), hits mostly inhibitors | actives 1.6% (n = 76,000) | AID 1347048, 2019; calls by dose curve; note: nearly all actives have a fitted effect of over 60% in size
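HEK293 cells stably expressing human Npr1 and cGMP GloSensor pGS-40F, loaded 2 h with 2% GloSensor reagent, given compound 30 min at room temperature. Luminescence read before and 20 min after 0.1 nM hNppA.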
FLuc inh: Firefly luciferase inhibition profiling of diverse chemical library using quantitative high-throughput screening. Luciferin 4-monooxygenase (Photinus pyralis), P08659. actives 2.5% (n = 76,000). Potency, µM (titrated, usually from 115 µM), actives largely listed as inhibitors. purified P. pyralis luciferase, luminescence, biochemical; note: nearly all actives have a fitted effect of over 65% in size
Target sequence (P08659 whole entry, looked up): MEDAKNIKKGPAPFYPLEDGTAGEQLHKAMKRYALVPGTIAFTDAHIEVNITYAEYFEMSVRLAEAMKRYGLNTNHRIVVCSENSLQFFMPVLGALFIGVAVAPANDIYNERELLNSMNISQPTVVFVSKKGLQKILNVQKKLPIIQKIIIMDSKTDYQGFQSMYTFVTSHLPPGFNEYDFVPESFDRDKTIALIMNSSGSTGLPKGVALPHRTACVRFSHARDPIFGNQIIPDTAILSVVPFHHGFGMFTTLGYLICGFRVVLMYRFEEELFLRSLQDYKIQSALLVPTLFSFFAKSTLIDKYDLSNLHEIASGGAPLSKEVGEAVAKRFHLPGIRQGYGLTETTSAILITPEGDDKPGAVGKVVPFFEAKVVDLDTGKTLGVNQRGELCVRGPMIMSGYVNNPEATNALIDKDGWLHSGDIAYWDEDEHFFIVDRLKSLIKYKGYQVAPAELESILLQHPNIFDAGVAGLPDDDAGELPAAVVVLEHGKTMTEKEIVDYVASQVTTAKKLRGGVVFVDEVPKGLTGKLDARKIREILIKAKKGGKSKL
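Cell-free enzyme assay, 10nM P. pyralis luciferase, luciferin and ATP each at 10uM. Inhibition profiled over a 6-point titration, read as luminescence.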
Large screens that a line does not name were inactive. A selection: hits, their analogues and other compounds. The true share with any hit is near 11%. Unless noted, calls come from the whole dose curve; as a rule, active = well fitted curve in the direction sought with a large enough effect; inconclusive = small, poorly fitted or top-dose-only effect, or another doubt; inactive = no such curve, though single readings can be large; an effect the other way counts as inactive or inconclusive.

COc1ccc(C(=O)NC2CCN(c3cc(-c4ccccc4)[nH]n3)C2)cc1F (stereo not drawn)	HEK293 tox inconclusive, 3T3 cytotox inconclusive
COc1ccc(CCN(C)C(=O)CC(c2cccc(F)c2)c2cn(C)c3ccccc23)cc1OC (stereo not drawn)	HEK293 tox 39.8µM, 3T3 cytotox inconclusive
Cc1c(Cl)cccc1NC(=O)C[C@H]1NC(=O)c2ccccc2NC1=O	HEK293 tox 45µM, 3T3 cytotox inconclusive
COc1ccccc1NC(=O)Cn1c(-c2ccc(Cl)cc2)nc(C)c(CCO)c1=O	none
COc1ccc(-n2cc(-c3ccnc(NCCC4CCCN4C)n3)cn2)cc1 (stereo not drawn)	HEK293 tox inconclusive, 3T3 cytotox inconclusive, FLuc inh inconclusive
Cc1cc(NC(=O)Cn2c(-c3cccc(Cl)c3)nc(C)c(CCO)c2=O)no1	HEK293 tox inconclusive, 3T3 cytotox inconclusive
COc1ccc(-c2cn3cc(C(=O)N4CCN(C(C)=O)CC4)nc3s2)cc1	none (no result: NPR1 antag, FLuc inh)
COc1ccc(Nc2ccc3c(n2)CN(Cc2ccccc2)C(=O)CO3)cn1	HEK293 tox 79µM, 3T3 cytotox inconclusive
O=c1cc(-c2ccccn2)oc2c(-c3cn[nH]c3)nccc12	HEK293 tox inconclusive, 3T3 cytotox 11.2µM
CC(C)C[C@@H]1N[C@H](C(=O)NCC2CC2)Cc2cn(Cc3cccnc3)c3cccc1c23	HEK293 tox inconclusive, 3T3 cytotox inconclusive
CC(=O)N1CC(C(=O)NC(C)c2ccccc2)CC(c2cccc(C)c2)C1 (stereo not drawn)	none
COc1cccc2c1OCC(CNC(=O)CCN1Cc3ccccc3C1=O)C2 (stereo not drawn)	none
O=C(NCc1nnc2ccc(-c3ccccc3)nn12)c1ccoc1	none
CC(C)[C@@H]1C[C@@H]2C[C@@H](NC3CCCC3)C[C@]2(c2ccccc2)CO1	3T3 cytotox inconclusive (no result: NPR1 antag, FLuc inh)
O=C(c1ccoc1)N1CCCCCC1c1nc(C2CC2)no1 (stereo not drawn)	none (no result: NPR1 antag, FLuc inh)
CCN(Cc1ccccc1)C(=O)CC1CCCCN(Cc2ccccc2)C1=O (stereo not drawn)	HEK293 tox inconclusive, 3T3 cytotox inconclusive
O=C(Nc1ccccc1F)NC1CCN(Cc2cccc(-c3cccs3)c2)CC1	HEK293 tox 25.1µM, 3T3 cytotox 25.1µM (no result: NPR1 antag, FLuc inh)
COc1ccc(-c2cccc(C(=O)N3CCN(C(=O)c4ccccc4F)CC3)c2)nn1	none (no result: NPR1 antag, FLuc inh)
O=C(c1cc2n(n1)CC(c1ccc(Cl)cc1)OC2)N1CCCCC1 (stereo not drawn)	HEK293 tox inconclusive, 3T3 cytotox 40µM
Cc1ccc([S+](=O)([O-])NC2CCN(Cc3cccc(-c4cccc(C)c4)c3)CC2)cc1	HEK293 tox 25µM, 3T3 cytotox 16µM (no result: NPR1 antag, FLuc inh)
c1ccc(C2(c3ccccc3)CCCN(Cc3cscn3)C2)cc1	HEK293 tox 40µM, 3T3 cytotox inconclusive
Cc1cccc(-c2cccc(CN3CCC(N[S+](=O)([O-])c4ccccc4)CC3)c2)c1	HEK293 tox 28µM, 3T3 cytotox 25µM (no result: NPR1 antag, FLuc inh)
COc1ccc(-c2nccn3cc(C(=O)NCCc4ccccn4)nc23)cc1	HEK293 tox inconclusive, 3T3 cytotox inconclusive
Cc1ccc(C2NC(=O)N(CC(=O)Nc3ccc(Br)cc3F)C3=C2C(=O)OC3)cc1 (stereo not drawn)	HEK293 tox 35.5µM, 3T3 cytotox inconclusive
O=C(COc1ccccc1)NC[C@H]1Cn2c(-c3ccc(Cl)cc3)cnc2CO1	HEK293 tox 100µM, 3T3 cytotox inconclusive
O=C(c1ccsc1)N1CCCC(CN2CCCC2)CC1 (stereo not drawn)	none
CC(C)Cn1c(=O)c(C(=O)N2CCN(C(=O)NC3CCCC3)CC2)nc2cccnc21	none (no result: NPR1 antag, FLuc inh)
CSc1ccccc1-c1ccc(N2CCN(C)CC2)nn1	FLuc inh 16µM
COCCNC(=O)[C@@H]1Cc2cn(Cc3ccccn3)c3cccc(c23)[C@H](CC(C)C)N1	HEK293 tox 28.2µM, 3T3 cytotox inconclusive
COc1ccc2nc(CO[C@H]3CN(C(=O)c4ccccc4)C[C@H]3F)[nH]c2c1	FLuc inh inconclusive
O=C(NCc1ccc(C(F)(F)F)cc1)C1CCCN(c2cn[nH]c(=O)c2)C1 (stereo not drawn)	none
COc1ccc(N2CCN(C(=O)CN3C(=O)NC4(CCCCC4)C3=O)CC2)cc1	none
COc1cccc(C(O)c2nc(C(=O)Nc3nc(C)cs3)c(C)o2)c1 (stereo not drawn)	HEK293 tox inconclusive, 3T3 cytotox inconclusive, NPR1 antag 17.8µM, FLuc inh inconclusive
Cc1cc(CN2CCn3c(nn(-c4ccc(C(F)(F)F)cc4)c3=O)C2)no1	HEK293 tox 89µM, 3T3 cytotox inconclusive (no result: NPR1 antag, FLuc inh)
CCOC(=O)C1(Cc2ccccc2C)CCCN(C(=O)c2csc(C)n2)C1 (stereo not drawn)	FLuc inh 40µM
CCC(CC)C(=O)NC[C@@H]1C=C(C)[C@H](Cc2nc3ccc(F)cc3[nH]2)C[C@H]1C(C)C	HEK293 tox inconclusive, 3T3 cytotox 100µM
COCCn1c(=O)c2c(n1Cc1ccccc1)CN(C(=O)COc1ccccc1)CC2	3T3 cytotox 22µM
O=C(NCc1cccs1)C1CCN(c2nccc(Nc3ccccc3Cl)n2)CC1	HEK293 tox 45µM, 3T3 cytotox inconclusive (no result: NPR1 antag, FLuc inh)
c1ccc(-c2cnc([C@@H]3COCCN3Cc3cccnc3)[nH]2)cc1	none
Cc1cc(S(=O)(=O)N[C@@H]2CN(C)C[C@H]2CN(C)C)ccc1F	none
Cc1nn2c(c1-c1cccnc1N1CCOCC1)N(C(=O)c1cc3ccccc3n1C)CCC2	3T3 cytotox inconclusive
CCc1cccc(NC(=O)[C@@H]2CN(S(=O)(=O)CC)C[C@H]2c2ccncc2)c1	none (no result: NPR1 antag, FLuc inh)
CCCN1C(=O)CCc2cc(NC(=O)c3ccc(C)cc3)ccc21	HEK293 tox inconclusive, 3T3 cytotox inconclusive, FLuc inh 32µM
COc1ccc(-c2cnc3n[nH]c(-c4ccc(F)cc4C)c3n2)cc1OC	HEK293 tox 28.2µM, 3T3 cytotox 28.2µM
Cc1noc(C)c1CN1CCNc2cc(-c3ccccc3)ncc2C1	HEK293 tox inconclusive, 3T3 cytotox inconclusive, FLuc inh 63.1µM
O=C(COc1ccccc1)N1CCC2(CC1)CN(Cc1ccccc1)CC2CO (stereo not drawn)	HEK293 tox inconclusive, 3T3 cytotox inconclusive
O=C(C[C@H]1NC(=O)c2ccccc2NC1=O)Nc1ccncc1	none
CCOC(=O)C[C@@H]1C[C@@H](C(C)C)[C@H](CNS(=O)(=O)c2ccc(NC(C)=O)cc2)C=C1C	HEK293 tox inconclusive, 3T3 cytotox inconclusive
O=C1NCCCCCCN(Cc2ccncc2)[C@@H]2CN(C(=O)C3CCCCC3)CC[C@@H]12	HEK293 tox 45µM, 3T3 cytotox inconclusive
